This is a sample that favours compounds with a hit; in the whole collection about 2.2% have one here.
TLR4 MyD88 comp: inhibitors of TLR4-MyD88 association in cells, primary screen, cell-based, HeLa CL3-4, BLA complementation, FRET ratio; Toll-like receptor 4 (Homo sapiens) + Myeloid differentiation primary response protein …; HeLa CL3-4 TLR4/MyD88 BLA complementation; inhibition, % at 8.4 µM; 200,000 tested, 0.18% active; AID 861, 2007; in the data active = inhibition above about 25%;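 note: 0% = vehicle and 100% = reference inhibitor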
TLR9-MyD88 inh: inhibitors of TLR9-MyD88 association in cells, primary screen, cell-based, CHO, BLA complementation, fluorescence; CCF4 FRET ratio; inhibition, % at 4.98 µM; 340,000 tested, 0.21% active; AID 504734, 2011;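 active = inhibition above the mean over all tested compounds plus 3 SD, cut at about 21% in these data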;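 note: 0% = DMSO only wells and 100% = clavulanate BLA inhibitor control wells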
ANO1 activ: TMEM16A chloride channel activators or potentiators, primary screen, cell-based, HTS; Anoctamin-1 (Mus musculus), Q8BHY3; 340,000 tested, 0.3% active; HEK293 TMEM16A/YFP-H148Q/I152L, iodide quench fluorescence; stronger effect = lower value; B-score at 10 µM;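 active = fluorescence-ratio B-score plate-corrected deviation score at least 3 library SD below zero, with starting fluorescence score within 5 deviations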;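 note: channel opened by trigger with iodide after compound preincubation; score built on the fluorescence ratio of max minus min over baseline; more negative score means more quench and so TMEM16A activation or potentiation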
NOD2 RIPK2 PPI: NOD2-RIPK2 binding disruptors in cells, primary screen, fluorescence, CHO cells, BLA complementation | AID 624267, 2012 | 360,000 tested, 0.38% active | inhibition, % at 4.98 µM | CCF4 ratio; in the data active = inhibition above about 21%;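 note: 0% = vehicle only and 100% = reference blocker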
Target sequence (O43353 whole entry, looked up): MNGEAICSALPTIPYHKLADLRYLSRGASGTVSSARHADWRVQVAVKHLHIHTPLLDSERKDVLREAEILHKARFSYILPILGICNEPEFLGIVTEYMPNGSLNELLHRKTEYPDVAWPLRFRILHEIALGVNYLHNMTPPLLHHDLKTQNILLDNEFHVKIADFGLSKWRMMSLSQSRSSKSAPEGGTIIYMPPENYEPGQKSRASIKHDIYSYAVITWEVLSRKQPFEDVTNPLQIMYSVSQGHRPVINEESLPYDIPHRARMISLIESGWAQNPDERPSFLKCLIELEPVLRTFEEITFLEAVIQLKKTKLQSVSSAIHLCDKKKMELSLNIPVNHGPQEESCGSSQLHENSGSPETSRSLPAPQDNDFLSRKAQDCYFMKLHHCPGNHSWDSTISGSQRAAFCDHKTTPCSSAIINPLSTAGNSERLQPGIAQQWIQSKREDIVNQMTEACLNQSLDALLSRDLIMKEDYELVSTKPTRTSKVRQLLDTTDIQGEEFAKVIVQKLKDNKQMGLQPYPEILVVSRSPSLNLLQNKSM
GRK2 inh: compounds blocking aptamer binding on GRK2 – biochemical, human GRK2, bead flow cytometry, HTS, primary screen; Beta-adrenergic receptor kinase 1 (Homo sapiens), P25098; FAM-aptamer displacement from GRK2; inhibition of aptamer binding, % at 10 µM; 330,000 tested, 0.59% active; AID 488847, 2010;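 active = inhibition of aptamer binding above 40%, roughly 3 SD of noise, on plates passing a quality check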;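 note: median bead fluorescence of bound FAM aptamer so fluorescent compounds give negative values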
ANO1 block: TMEM16A chloride channel inhibitors, primary screen, cell-based, HTS | Anoctamin-1 (Mus musculus), Q8BHY3 | HEK293 TMEM16A/YFP iodide influx fluorescence, ionomycin | normalized B-score (activity score, 25-100; higher = stronger inhibition) at 10 µM | 310,000 tested, 1.2% active | AID 588511, 2011;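 active = ratio plate-corrected score three or more library SD toward inhibition, starting fluorescence score within five deviations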;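 note: score derived from kinetic fluorescence span divided by baseline fluorescence per well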
GRK2 CP1: GRK2 aptamer-displacing inhibitors, retest, confirmation, biochemical, cherry pick 1, bead flow cytometry; shares compounds with GRK2 inh; bead-bound GRK2, FAM-aptamer displacement; aptamer displacement, % at 10 µM; 2,000 tested, 4% active;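 active = aptamer displacement above 40%, near three times the noise of non-fluorescent compounds, on plates passing quality checks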;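 note: negative values mostly reflect intrinsic compound fluorescence rather than true enhancement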
FAM quench CP1: aptamer fluorescence quenching in GRK2 counter-screen. shares compounds with GRK2 inh. fluorescence response (% of DMSO), % at 10 µM. AID 504580. 2,000 tested, under 10 active. Carboxyfluorescein RNA aptamer on beads, flow cytometry quenching; stronger effect = lower value;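 active = compounds that quench the bead-bound fluorescent RNA probe, cutting fluorescence to under half of the solvent control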;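 note: counterscreen run without GRK2 so only probe quenching by compound is measured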
GRK2 confirm 2: GRK2 aptamer-displacing inhibitors, hit retest, confirmation, biochemical, cherry pick 2, bead flow cytometry. shares compounds with GRK2 inh. bead-bound GRK2, FAM-aptamer displacement. inhibition of aptamer binding, % at 10 µM. 360 tested, under 10 active. AID 504782, 2011;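 active = inhibition of aptamer binding above 40%, about triple the noise seen with nonglowing compounds, on plates passing quality control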;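 note: negative values mostly come from compounds that fluoresce themselves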
FAM quench SP: aptamer fluorescence quenching in GRK2 counter-screen | shares compounds with GRK2 inh | carboxyfluorescein RNA aptamer beads, flow cytometry quenching; stronger effect = lower value | fluorescence response vs DMSO, % at 10 µM | 360 tested, under 10 active | AID 588494;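 active = response vs DMSO under 50%, meaning signal dropped by over half, treated as fluorescence quencher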;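 note: labelled aptamer on streptavidin beads without GRK2 as a quench counter-screen; 100% = bead fluorescence of DMSO wells and lower means quenching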
* marks the source's active call; other numbers are inactive results; i = inactive; . = not tested or not shown.

SMILES	TLR4 MyD88 comp	TLR9-MyD88 inh	ANO1 activ	NOD2 RIPK2 PPI	GRK2 inh	ANO1 block	GRK2 CP1	FAM quench CP1	others
Cc1cc(C)n2nc(C(=O)OCC(=O)c3cc(C)n(C)c3C)nc2n1	2.9	-0.1	i	-2.5	41.0*	i	26.1	99.7
O=C(Nc1ccc2c(c1)OCO2)C1Cc2c(-c3ccccc3Oc3ccccc3)ccnc2O1 (centres undefined)	.	.	.	-2.5	.	.	.	.
CC1(C)Cc2c(sc3ncnc(NNC(=S)NCc4ccccc4)c23)CO1	1.9	-6.5	i	13.4	91.0*	i	1.4	87.4
CCc1cccc(C)c1NC(=O)COC(=O)c1c2c(nc3ccccc13)/C(=C\c1cccs1)CCC2	-10.0	-8.7	i	1.0	0.0	i	.	.
Cc1ccc2c(nc3s/c(=C\c4ccc(-c5ccccc5C(=O)O)o4)c(=O)n32)c1C	.	4.2	i	-6.7	49.0*	i	2.4	104.9
CCOc1ccc(NC(=S)NC(=O)c2ccco2)cc1	.	-7.0	i	1.7	74.0*	i	-2.8	101.3
Cc1ccc(S(=O)(=O)C2(C(=O)Nc3ccc4c(c3)OCO4)CC2)cc1	-11.3	-8.1	i	-9.5	0.0	i	.	.	GRK2 confirm 2=13.8;FAM quench SP=98.0
CCOc1ccccc1NC(=O)CCS(=O)(=O)c1ccc2c(c1)CCN2C(C)=O	.	-8.9	i	5.2	6.0	i	.	.	GRK2 confirm 2=-8.3;FAM quench SP=101.0
COc1cccc(CN2CCC(C(=O)N3CCN(c4ccccc4F)CC3)CC2)c1OC	6.5	1.8	i	-7.9	60.0*	i	.	.	GRK2 confirm 2=-2.5;FAM quench SP=100.0
CC1(C)CC(=O)C2=C(C1)NC(=O)NC2c1ccccc1 (centres undefined)	-12.3	8.8	i	4.9	47.0*	i	-2.1	101.7
COc1ccc(OCc2ccc(/C=N\NC(=O)c3sccc3C)o2)cc1	.	-5.3	i	5.6	0.0	i	.	.
Cc1nnc(SCc2nc3scc(-c4ccccc4)c3c(=O)[nH]2)s1	.	0.3	i	4.3	0.0	i	.	.
COC(=O)/C(=C1/Oc2ccc(C)cc2S1)C(F)(F)F	-15.2	-1.8	i	-8.6	0.0	i	.	.
COCCNC(=S)N1CCC(c2nc(-c3ccc(N(C)C)cc3)no2)CC1	1.1	-2.7	i	-1.8	0.0	i	.	.
CC(C)(C)OC(=O)N1CCC(c2cc(=O)n3[nH]c(-c4ccc(Cl)cc4)cc3n2)CC1	2.7	-4.7	i	4.6	88.0*	i	-25.9	94.1
O=C1C2CC=CCC2C(=O)N1c1ccc(NCCc2ccc(Cl)cc2)c([N+](=O)[O-])c1 (centres undefined)	-2.1	4.5	i	-0.3	0.0	i	.	.
CCOc1ccccc1N(C)C(=O)CCS(=O)(=O)c1ccc2c(c1)NC(=O)CO2	.	8.4	i	-17.5	0.0	i	.	.	GRK2 confirm 2=i;FAM quench SP=107.0
COc1ccc(Cn2cc(CN(C)C3CN(Cc4cn(Cc5ccc(OC)cc5)nn4)S(=O)(=O)C3)nn2)cc1 (centres undefined)	.	.	.	-3.7	.	.	.	.
O=C(NCc1ccc2c(c1)OCO2)c1ccc(CSCc2ccc(Cl)cc2)o1	-1.4	8.1	i	-5.5	51.0*	i	.	.	GRK2 confirm 2=-21.9;FAM quench SP=105.0
CCOc1ncccc1C(=O)OCC(=O)Nc1ccc2c(c1)CCC2	.	-3.4	i	-1.9	24.0	.	0.2	108.2
NC(=O)Cc1ccc(C(=O)c2ccccc2F)s1	1.9	-7.2	i	-1.3	27.0	i	2.4	96.2
CC(OC(=O)C1CC1)C(=O)Nc1cc(C(F)(F)F)ccc1Cl (centres undefined)	-10.9	9.6	i	-1.9	0.0	i	.	.
CCc1ccccc1NC(=O)CCS(=O)(=O)c1ccc2c(c1)CCCN2C(C)=O	.	-6.6	i	-2.0	61.0*	i	1.1	99.9	GRK2 confirm 2=17.2;FAM quench SP=100.0
Cc1ccc(NC(=O)COC(=O)C2(CC(=O)NC(C)(C)C)CCCC2)cc1C	.	12.5	i	-2.2	20.0	.	-1.2	99.3
O=C(COC(=O)c1cccc(Cl)c1)Nc1cccc(S(=O)(=O)NC2=NCCC2)c1	.	-6.3	i	0.2	0.0	.	-0.5	93.8
SMILES	TLR4 MyD88 comp	TLR9-MyD88 inh	ANO1 activ	NOD2 RIPK2 PPI	GRK2 inh	ANO1 block	GRK2 CP1	FAM quench CP1	others
O=C(COC(=O)/C=C/c1ccco1)Nc1ncc(Cl)cc1Cl	-4.0	3.2	i	0.4	60.0*	i	9.7	100.0
c1ccc(CN(CC2=NCCN2)c2ccccc2)cc1	9.0	20.7	i	-0.9	0.0	i	1.9	100.0
Nc1nnnn1/N=C/c1ccccc1OCc1ccc(Cl)cc1	-3.5	1.4	i	3.3	74.0*	i	1.3	99.3
COc1ccc(NC(=O)C2=CC(c3ccc(C)cc3)=NS(=O)(=O)N2C)cc1	.	0.5	i	-4.3	54.0*	i	0.8	98.0
CC12CCC(=O)N1c1c(sc3nc(N4CCOCC4)c4c(c13)CCCC4)C(=O)N2 (centres undefined)	-3.9	-12.2	i	-9.3	45.0*	i	22.3	79.6
O=C(CSc1nc2ccccc2o1)Nc1nc2ccccc2s1	3.9	3.0	i	-6.9	1.0	i	.	.
O=C(c1ccccc1)c1ccc2ccccc2c1	.	2.4	i	3.0	.	.	.	.
CC(=O)Nc1ccc(S(=O)(=O)Nc2ccccc2C(=O)N2CCCCCC2)cc1	.	2.8	i	-2.8	2.0	i	.	.
CCN(Cc1ccccc1)CC(O)COc1ccccc1 (centres undefined)	1.2	-6.4	i	6.9	2.0	i	.	.
COc1ccccc1CN1CC(C(=O)NCc2cc(F)cc(C(F)(F)F)c2)CCC1=O (centres undefined)	.	-2.0	i	9.9	89.0*	i	-2.9	96.0
C[C@H]1CN=C(N(C)C)N1CCCC1CCCC1	.	-2.6	i	-12.6	42.0*	i	-4.7	99.9
CCCN1CCN(CCCNC(=O)C(CC)n2nc(C)c3sc4ccccc4c3c2=O)CC1 (centres undefined)	.	-12.0	i	0.1	62.0*	i	-2.2	96.3
